According to PubChem BioAssay:
For part of these data: Potency and affinity values are given separately. The source made the active and inactive calls. Unless noted, the rule behind the calls is not given here.

Key:
[1] = antimalarial activity against Dd2 strain (AID 2302;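 active = growth inhibition above 50% at the single 2 µM test dose, taken to imply half-maximal potency below 2 µM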;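 note: 0% = DMSO untreated growth and 100% = chloroquine plus artemisinin killed control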); conditions: P. falciparum Dd2 in RBCs, LDH growth readout, 72 h; at 2 µM; active compounds read high
[2] = HepG2 cytotoxicity, primary screen, cytotoxicity control for P. falciparum antimalarial project, cell-based, ATP luminescence (AID 2303;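 active = inhibition above 50%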;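 note: 0% = DMSO wells and 100% = digitonin-killed cells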); conditions: HepG2 viability, 24-48 h, at 10 µM, active compounds read high
[3] = molecular target: L-lactate dehydrogenase (Plasmodium falciparum (isolate CDC / Honduras)) (UniProt Q27743); assay: PfLDH activity inhibition – cell lysate, 3D7 strain, counter-screen for P. falciparum growth inhibition project (AID 2304);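 note: 0% = vehicle and 100% = reference inhibitor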; conditions: P. falciparum 3D7 crude extract, LDH APAD/NBT absorbance; at 2 µM; active compounds read high
Chain of L-lactate dehydrogenase (Plasmodium falciparum (isolate CDC / Honduras)) (Q27743 whole entry, looked up): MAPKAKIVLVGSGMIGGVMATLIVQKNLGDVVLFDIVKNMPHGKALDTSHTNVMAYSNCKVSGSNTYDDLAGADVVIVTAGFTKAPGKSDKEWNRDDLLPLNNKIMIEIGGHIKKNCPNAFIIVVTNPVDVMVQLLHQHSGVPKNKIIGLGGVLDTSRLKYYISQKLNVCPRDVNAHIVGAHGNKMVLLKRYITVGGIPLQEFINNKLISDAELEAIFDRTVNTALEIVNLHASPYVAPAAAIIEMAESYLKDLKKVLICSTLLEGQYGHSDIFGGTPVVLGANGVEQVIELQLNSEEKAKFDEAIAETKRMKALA

[4] = inhibition of 3D7 malaria parasite growth – strain 3D7 (AID 2306);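 note: 0% = DMSO wells and 100% = chloroquine plus artemisinin control wells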; conditions: P. falciparum 3D7 erythrocytic growth, LDH absorbance, 72 h; at 2 µM; active compounds read high
[5] = molecular target: Calcium-dependent protein kinase 1 (Plasmodium falciparum (isolate 3D7)) (UniProt P62344); assay: PfCDPK1 kinase inhibitors, biochemical, TCAMS library (AID 1159585; cut-off not given, nearly all actives have IC50 up to about 0.98 µM;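 note: inhibitors leave more ATP so luminescence rises with inhibition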); conditions: recombinant PfCDPK1, Kinase-Glo ATP depletion luminescence
Chain of Calcium-dependent protein kinase 1 (Plasmodium falciparum (isolate 3D7)) (P62344 whole entry, looked up): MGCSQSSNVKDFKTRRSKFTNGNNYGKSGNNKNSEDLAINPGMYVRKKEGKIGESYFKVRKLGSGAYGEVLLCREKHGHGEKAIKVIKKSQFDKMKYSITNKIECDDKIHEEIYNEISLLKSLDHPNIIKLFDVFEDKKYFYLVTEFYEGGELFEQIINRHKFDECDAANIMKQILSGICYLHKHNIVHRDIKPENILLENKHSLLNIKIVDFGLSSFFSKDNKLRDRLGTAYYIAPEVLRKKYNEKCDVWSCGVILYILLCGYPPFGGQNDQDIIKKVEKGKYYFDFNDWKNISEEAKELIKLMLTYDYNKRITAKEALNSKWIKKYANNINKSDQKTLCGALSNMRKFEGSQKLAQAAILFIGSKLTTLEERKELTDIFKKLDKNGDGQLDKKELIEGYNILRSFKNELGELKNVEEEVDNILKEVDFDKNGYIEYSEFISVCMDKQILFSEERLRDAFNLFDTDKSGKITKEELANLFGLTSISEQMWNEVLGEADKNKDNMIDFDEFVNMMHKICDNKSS

[6] = molecular target: Plasmodium falciparum protein kinase 6 (PK6, PF3D7_1337100) (UniProt Q8IDW1); assay: PfPK6 kinase inhibitors, biochemical, TCAMS library (AID 1159586); conditions: recombinant PfPK6, Kinase-Glo ATP depletion luminescence
Chain of Plasmodium falciparum protein kinase 6 (PK6, PF3D7_1337100) (Q8IDW1 1-305): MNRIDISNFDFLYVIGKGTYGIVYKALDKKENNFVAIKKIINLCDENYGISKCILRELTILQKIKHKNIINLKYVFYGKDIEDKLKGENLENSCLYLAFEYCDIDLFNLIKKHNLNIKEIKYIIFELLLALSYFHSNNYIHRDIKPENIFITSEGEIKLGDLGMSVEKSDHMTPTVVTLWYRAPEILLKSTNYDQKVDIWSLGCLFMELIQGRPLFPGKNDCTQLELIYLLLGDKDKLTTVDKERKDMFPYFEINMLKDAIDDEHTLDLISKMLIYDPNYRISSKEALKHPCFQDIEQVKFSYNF

[7] = molecular target: Protein kinase 7 (PK7), Plasmodium falciparum 3D7 (PF3D7_0213400) (UniProt Q7YTF7); assay: inhibition of Plasmodium PK7 catalytic activity – biochemical, TCAMS antimalarial set, Kinase-Glo luminescence (AID 1159587); conditions: recombinant PfPK7, Kinase-Glo ATP depletion luminescence
Chain of Protein kinase 7 (PK7), Plasmodium falciparum 3D7 (PF3D7_0213400) (Q7YTF7 1-343): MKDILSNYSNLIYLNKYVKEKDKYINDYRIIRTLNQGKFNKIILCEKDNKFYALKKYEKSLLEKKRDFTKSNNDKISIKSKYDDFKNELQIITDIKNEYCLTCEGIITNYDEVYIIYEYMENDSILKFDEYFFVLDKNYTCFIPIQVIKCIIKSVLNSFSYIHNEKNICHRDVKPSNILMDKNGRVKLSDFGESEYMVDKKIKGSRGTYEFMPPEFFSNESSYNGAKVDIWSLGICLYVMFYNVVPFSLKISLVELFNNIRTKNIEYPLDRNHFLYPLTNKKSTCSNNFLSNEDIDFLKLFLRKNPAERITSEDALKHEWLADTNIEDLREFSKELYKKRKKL

[8] = molecular target: Calcium-dependent protein kinase 4 (Plasmodium falciparum (isolate 3D7)) (UniProt Q8IBS5); assay: PfCDPK4 kinase inhibitors, biochemical, TCAMS library (AID 1159588; cut-off not given, nearly all actives have IC50 up to about 0.91 µM); conditions: recombinant PfCDPK4, Kinase-Glo ATP depletion luminescence
Chain of Calcium-dependent protein kinase 4 (Plasmodium falciparum (isolate 3D7)) (Q8IBS5 whole entry, looked up): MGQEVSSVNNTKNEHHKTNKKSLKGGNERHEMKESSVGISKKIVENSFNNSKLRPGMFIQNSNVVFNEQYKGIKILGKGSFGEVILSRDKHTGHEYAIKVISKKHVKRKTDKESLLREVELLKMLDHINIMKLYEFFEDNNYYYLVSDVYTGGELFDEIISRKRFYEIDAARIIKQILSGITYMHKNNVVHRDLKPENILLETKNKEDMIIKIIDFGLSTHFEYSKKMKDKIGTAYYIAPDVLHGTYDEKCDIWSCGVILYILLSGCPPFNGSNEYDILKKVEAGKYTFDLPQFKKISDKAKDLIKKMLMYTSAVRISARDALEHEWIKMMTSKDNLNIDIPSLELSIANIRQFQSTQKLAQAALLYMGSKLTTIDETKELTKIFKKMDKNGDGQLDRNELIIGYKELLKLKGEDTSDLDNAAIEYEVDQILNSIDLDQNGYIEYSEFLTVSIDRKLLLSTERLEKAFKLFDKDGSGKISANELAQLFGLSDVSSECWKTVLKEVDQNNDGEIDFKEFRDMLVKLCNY

CCn1ncc(Cl)c1CN(C)S(=O)(=O)c1ccc2ccccc2c1
inactive: inhibition [2] 16% | inhibition [3] -2% | outcome [5] | outcome [6] | outcome [7] | outcome [8]
active: growth inhibition [1] 91% | growth inhibition [4] 101%

CN(C)CCCOc1cccc(CCNCc2cccc(Oc3ccc(Cl)cc3)c2)c1
active: growth inhibition [1] 67% | inhibition [2] 72% | growth inhibition [4] 93%
inactive: inhibition [3] -3% | outcome [5] | outcome [6] | outcome [7] | outcome [8]

CC1=C(C(=O)Nc2ccccc2)C(c2ccc([N+](=O)[O-])cc2)n2ncc(C(=O)Nc3ccccc3)c2N1 (configuration not stated)
inactive: inhibition [2] 9% | inhibition [3] -1% | outcome [5] | outcome [6] | outcome [7] | outcome [8]
active: growth inhibition [1] 68% | growth inhibition [4] 86%

Cc1cccc2[nH]c(-c3ccc(-c4ccc(CN5CCN(CCO)CC5)cc4)cc3)nc12
active: growth inhibition [1] 97% | growth inhibition [4] 100%
inactive: inhibition [2] 20% | inhibition [3] -4% | outcome [5] | outcome [6] | outcome [7] | outcome [8]

c1ccc(CNCc2cccc(-c3ccc(-c4nc5ccccc5[nH]4)s3)c2)cc1
active: growth inhibition [1] 63% | growth inhibition [4] 95%
inactive: inhibition [2] 8% | inhibition [3] 3% | outcome [5] | outcome [6] | outcome [7] | outcome [8]

N#Cc1ccc(-c2ccc(C(=O)Nc3ccc4c(c3)CCN(C3CCC3)CC4)nc2)cn1
active: growth inhibition [4] 85%
inactive: growth inhibition [1] 15% | inhibition [2] 24% | inhibition [3] -1% | outcome [5] | outcome [6] | outcome [7] | outcome [8]

COC(=O)C(Cc1ccccc1)NC(=O)NC1CCN(c2ccnc(Nc3ccc(F)cc3)n2)C1 (configuration not stated)
active: growth inhibition [4] 90%
inactive: growth inhibition [1] 14% | inhibition [2] 0% | inhibition [3] -3% | outcome [5] | outcome [6] | outcome [7] | outcome [8]

Cc1cc(NN=Cc2ccc(F)cc2)c2cccc(C)c2n1
inactive: inhibition [2] 7% | inhibition [3] -6% | outcome [5] | outcome [6] | outcome [7] | outcome [8]
active: growth inhibition [1] 99% | growth inhibition [4] 100%

Cn1c(NCc2cc(F)cc3c2OCOC3)nc2cc(Nc3ccnc(Nc4cccc(CS(C)(=O)=O)c4)n3)ccc21
inactive: inhibition [2] -14% | inhibition [3] -1% | outcome [5] | outcome [6] | outcome [7] | outcome [8]
active: growth inhibition [1] 100% | growth inhibition [4] 102%

CCCCOc1ccc(N2C(N)=NC(N)=NC2(C)C)cc1
inactive: growth inhibition [1] 3% | inhibition [2] 16% | inhibition [3] 6% | outcome [5] | outcome [6] | outcome [7] | outcome [8]
active: growth inhibition [4] 97%

CCCCCCCC1CCN(C[C@H](O)c2ccnc3ccc(OC)cc23)CC1
inactive: inhibition [2] 23% | inhibition [3] 3% | outcome [5] | outcome [6] | outcome [7] | outcome [8]
active: growth inhibition [1] 81% | growth inhibition [4] 94%

O=C(Cc1cccc2ccccc12)N1CCc2cc3nccc(N4CCN5CCC[C@H]5C4)c3cc21
inactive: inhibition [2] 3% | inhibition [3] 2% | outcome [5] | outcome [6] | outcome [7] | outcome [8]
active: growth inhibition [1] 99% | growth inhibition [4] 101%

OCCN1CCN(Cc2ccc(-c3cccc(-c4nc5ccc(C(F)(F)F)cc5[nH]4)c3)cc2)CC1
active: growth inhibition [1] 83% | growth inhibition [4] 99%
inactive: inhibition [2] 29% | inhibition [3] 0% | outcome [5] | outcome [6] | outcome [7] | outcome [8]

O=C(NC1CCN(Cc2ccsc2)CC1)c1ccc(-c2cccc(C(F)(F)F)c2)s1
active: growth inhibition [4] 88%
inactive: growth inhibition [1] 3% | inhibition [2] 48% | inhibition [3] -2% | outcome [5] | outcome [6] | outcome [7] | outcome [8]

CN(CCCCCNC(=O)/C=C/c1ccc(Cl)c(Cl)c1)CCc1c[nH]c2ccccc12
active: growth inhibition [4] 91%
inactive: growth inhibition [1] 18% | inhibition [2] 40% | inhibition [3] 2% | outcome [5] | outcome [6] | outcome [7] | outcome [8]

Cc1cc(-c2ccc(CNCc3ccc(F)cc3)cc2)ccc1S(=O)(=O)NCCN1CCCC1
inactive: growth inhibition [1] 41% | inhibition [3] -1% | outcome [5] | outcome [6] | outcome [7] | outcome [8]
active: inhibition [2] 95% | growth inhibition [4] 100%

N#Cc1ccc(-c2ccc(C(=O)NC3CCN(CCN4CCC(c5cn(CCOC6CCCCO6)c6ccccc56)CC4)CC3)cc2)cc1 (configuration not stated)
inactive: inhibition [2] 48% | inhibition [3] 2% | outcome [5] | outcome [6] | outcome [7] | outcome [8]
active: growth inhibition [1] 86% | growth inhibition [4] 99%

COc1ccc(Cn2c(N3CCN(S(=O)(=O)c4ccc(OC)cc4)CC3)nc3c2c(=O)n(CC2CC2)c(=O)n3CC2CC2)cc1
inactive: growth inhibition [1] 39% | inhibition [2] -12% | inhibition [3] -3% | outcome [5] | outcome [6] | outcome [7] | outcome [8]
active: growth inhibition [4] 92%

COc1ccc(C(=O)Nc2cc(Cl)c3c(c2)C2CCCN2CC3)cc1C(F)(F)F (configuration not stated)
active: growth inhibition [4] 99%
inactive: growth inhibition [1] 33% | inhibition [2] 35% | inhibition [3] -1% | outcome [5] | outcome [6] | outcome [7] | outcome [8]

COc1ccc(NC(=O)[C@H](Cc2ccccc2)Nc2cc(C)nc(NCCOc3ccccc3)n2)cc1
inactive: growth inhibition [1] 25% | inhibition [2] 11% | inhibition [3] 3% | outcome [5] | outcome [6] | outcome [7] | outcome [8]
active: growth inhibition [4] 98%

COCCN(C)c1ccc(C(=O)Nc2ccccc2)cc1NS(=O)(=O)Cc1ccccc1
active: growth inhibition [4] 92%
inactive: growth inhibition [1] 47% | inhibition [2] 2% | inhibition [3] -5% | outcome [5] | outcome [6] | outcome [7] | outcome [8]

COc1ccc2[nH]cc(C3CCN(CCC4CCN(C(=O)/C=C/c5ccc(Cl)c(Cl)c5)CC4)CC3)c2c1
active: growth inhibition [1] 56% | inhibition [2] 52% | growth inhibition [4] 101%
inactive: inhibition [3] 3% | outcome [5] | outcome [6] | outcome [7] | outcome [8]

CC(C)c1ccc2c(c1)c(SC(C)(C)C)c(CC(C)(C)C#N)n2Cc1ccc(Cl)cc1
active: growth inhibition [1] 95% | growth inhibition [4] 96%
inactive: inhibition [2] -3% | inhibition [3] 8% | outcome [5] | outcome [6] | outcome [7] | outcome [8]

CCN(CC)CCOc1cc2c(cc1Br)-c1cc(Br)c(OCCN(CC)CC)cc1C2=NO
inactive: inhibition [3] -3% | outcome [5] | outcome [6] | outcome [7] | outcome [8]
active: growth inhibition [1] 98% | inhibition [2] 99% | growth inhibition [4] 100%

O=C(Nc1ccc(F)cc1)NC1CCN(c2ccnc3ccccc23)C1 (configuration not stated)
active: growth inhibition [4] 92%
inactive: growth inhibition [1] 2% | inhibition [2] 9% | inhibition [3] -2% | outcome [5] | outcome [6] | outcome [7] | outcome [8]

COC(=O)c1cccc(CN(CCC(O)(C(F)(F)F)C(F)(F)F)C(=O)CC2CCCC2)c1
inactive: inhibition [2] -1% | inhibition [3] 0% | outcome [5] | outcome [6] | outcome [7] | outcome [8]
active: growth inhibition [1] 53% | growth inhibition [4] 98%

CC(C)C(=O)NC(c1ccc(Cl)cc1)c1ccc2cccnc2c1O (configuration not stated)
active: growth inhibition [1] 70% | inhibition [2] 53% | growth inhibition [4] 91%
inactive: inhibition [3] 3% | outcome [5] | outcome [6] | outcome [7] | outcome [8]

COc1ccc2ncc(Cl)c(NCC3(O)CCC(NCc4ccc5c(n4)NC(=O)CS5)CC3)c2n1 (configuration not stated)
active: growth inhibition [4] 96%
inactive: growth inhibition [1] 31% | inhibition [2] 39% | inhibition [3] -3% | outcome [5] | outcome [6] | outcome [7] | outcome [8]

CN(CCC(O)c1ccc(Cl)c(Cl)c1)C[C@H]1C[C@@H]1C(=O)c1ccccc1 (some centres not stated)
inactive: inhibition [2] 11% | inhibition [3] -3% | outcome [5] | outcome [6] | outcome [7] | outcome [8]
active: growth inhibition [1] 96% | growth inhibition [4] 98%

CCC(C(=O)Nc1cc(=O)[nH]c2nc(-c3ccco3)nn12)c1ccccc1 (configuration not stated)
inactive: inhibition [2] 2% | inhibition [3] -1% | outcome [5] | outcome [6] | outcome [7] | outcome [8]
active: growth inhibition [1] 68% | growth inhibition [4] 87%

O=C(/C=C/c1ccc(Cl)c(Cl)c1)NCCCCCCN1CCN(C(=O)Nc2ccc(Cl)c(C(F)(F)F)c2)CC1
inactive: growth inhibition [1] 43% | inhibition [2] 47% | inhibition [3] -6% | outcome [5] | outcome [6] | outcome [7] | outcome [8]
active: growth inhibition [4] 99%

FC(F)(F)c1ccc2nc(-c3ccc(-c4ccc(CNCc5cnn(-c6ccccc6)n5)cc4)s3)[nH]c2c1
active: growth inhibition [1] 89% | growth inhibition [4] 100%
inactive: inhibition [2] 27% | inhibition [3] -2% | outcome [5] | outcome [6] | outcome [7] | outcome [8]

N#Cc1ccc2c(c1)CCN(CCC1CCC(NC(=O)c3cccc(-c4ccc(F)cc4)c3)CC1)CC2 (configuration not stated)
active: growth inhibition [4] 92%
inactive: growth inhibition [1] 10% | inhibition [2] 32% | inhibition [3] -3% | outcome [5] | outcome [6] | outcome [7] | outcome [8]

Oc1ccc(CCNc2nc(NCCCOc3ccccc3-c3ccc(C(F)(F)F)cc3)nc(N3CCNCC3)n2)cc1
inactive: growth inhibition [1] 49% | inhibition [3] 0% | outcome [5] | outcome [6] | outcome [7] | outcome [8]
active: inhibition [2] 64% | growth inhibition [4] 101%

O=C(NC1CC1)c1ccc(N2CCC(COc3cccc(F)c3)CC2)nc1
active: growth inhibition [1] 88% | growth inhibition [4] 89%
inactive: inhibition [2] 0% | inhibition [3] 4% | outcome [5] | outcome [6] | outcome [7] | outcome [8]

CC(=O)N[C@@H]1c2cc(C(C)=O)ccc2OC(C)(C)[C@@H]1O
active: growth inhibition [4] 97%
inactive: growth inhibition [1] 3% | inhibition [2] 15% | inhibition [3] -3% | outcome [5] | outcome [6] | outcome [7] | outcome [8]

CCCCCCCN1CC[C@H](NC(=O)Nc2ccnc3ccc(OC)cc23)[C@H](C(=O)OCC)C1
active: growth inhibition [1] 73% | growth inhibition [4] 101%
inactive: inhibition [2] 11% | inhibition [3] 7% | outcome [5] | outcome [6] | outcome [7] | outcome [8]

CC1(C)[C@H]2CC[C@@H](CNc3nc(NCCc4cnc[nH]4)nc(NCc4cc(F)ccc4F)n3)[C@@H]1C2
active: growth inhibition [1] 91% | growth inhibition [4] 100%
inactive: inhibition [2] 0% | inhibition [3] 6% | outcome [5] | outcome [6] | outcome [7] | outcome [8]

c1ccc(Oc2ccc(Nc3ccnc4cc(-c5ccc(CNCCN6CCOCC6)o5)ccc34)cc2)nc1
active: growth inhibition [1] 100% | growth inhibition [4] 101%
inactive: inhibition [2] -7% | inhibition [3] -2% | outcome [5] | outcome [6] | outcome [7] | outcome [8]
